Pf Dd2 inh – blocks in vitro growth of P. falciparum Dd2 | P. falciparum Dd2 growth, SYBR Green, 72 h | Potency, µM (highest dose often 28.9 µM), for the others: at the highest dose activity, negative = inhibition, usual class: inhibitors | hit rate 4.3% among 120,000; active = well fitted inhibition curve with a large enough effect;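 note: plate controls were DMSO vehicle for no effect and reference drug for full effect; nearly all actives have a fitted effect of over 65% in size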
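Infected erythrocytes (Dd2, 0.3% parasitemia, 2.5% hematocrit final) are added to compound in RPMI-1640/Albumax II medium, grown 72 h at 37C in low oxygen, then lysed with saponin/Triton-X containing SYBR Green and read by fluorescence.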
* marks the source's active call; other numbers are inactive results; i = inactive; [ ] = remark or other dose. Shown is part of a subset that was picked to be rich in hits. Potency is the fitted concentration of half-maximal effect.

SMILES | Pf Dd2 inh
CCc1nc(-c2c3n(c(=O)n(CC(=O)NCc4ccc(F)cc4)c2=O)CCCCC3)no1 | i
COc1ccc(Nc2nnc(-c3ccc(C)c(S(=O)(=O)NCc4nc5ccccc5[nH]4)c3)c3ccccc23)cc1 | 75%
COc1cc(OC)cc(-c2cc3nc(C)c(CCC(=O)NCc4ccccc4)c(C)n3n2)c1 | -12%
Cc1ccc(NC(=O)c2ccc3c(c2)N(C)C2CCCCN2C3=O)cc1F (stereo not given) | -19%
Cc1ccc(C)c(NC(=O)c2cnn(-c3ccc(F)cc3F)c2C2CCNCC2)c1 | 39%
O=C(Cc1ccsc1)NCc1nnc2ccc(-c3ccc(Cl)cc3)nn12 | i
COCc1nc(C2CC(Nc3ccnc4cc(Cl)ccc34)C2)cc(=O)[nH]1 (stereo not given) | 2.5µM*
CCOC(=O)C1(Cc2ccc(F)cc2)CCCNC1 (stereo not given) | 2.8µM*
CCOC(=O)CCNC(=O)N1CCCCCCN(C)C(=O)CC1 | 5%
CC(=O)N1CCCC2(C1)CN(C)c1ccc(C(=O)NCCc3ccccc3)cc12 (stereo not given) | 13%[44.1 µM]
Cc1cn2nc(C(=O)N3CCC(NC(=O)c4ccco4)CC3)cc2c(=O)[nH]1 | i
CNCc1c(F)cccc1F | -9%[44.1 µM]
COc1ccc(C2C=C(c3ccc(F)cc3)Nc3nc(-c4ccc(Cl)cc4)nn32)cc1 (stereo not given) | 1.1µM*
O=C(NC[C@H]1O[C@@H](Cc2nc(-c3ccc(OC(F)(F)F)cc3)no2)[C@H](O)[C@@H]1O)C1CC1 | 7%
CCOC(=O)Cc1ccc(NC(=O)NCc2cccn2Cc2ccccc2)cc1 | -28%
CCC(C(=O)N1CCN(c2ccccc2)CC1)n1c(C)c2cnn(-c3ccccc3)c(=O)c2c1C (stereo not given) | 11µM*
Cc1ccc(N2CCC(NC(=O)c3ccc(C#N)cc3)C2=O)cc1 (stereo not given) | -16%
Cc1ccc2nc3n(c2c1)[C@@H](CNC(=O)c1ccncc1)COC3 | -15%[44.1 µM]
CC(C)(C)C(=O)Nc1nc2c(s1)C[C@@H]1[C@](C)(CO)[C@H](O)CC[C@@]1(C)[C@@H]2CC(=O)NCCN1CCOCC1 | 12%
O=C1NCN(Cc2ccc(Cl)cc2)C12CCN(Cc1cccc3ccccc13)CC2 | -29%
COc1ccccc1N1CCN([C@H]2[C@@H]3OC[C@@H](O3)[C@@H](NCc3cnc4ccccc4c3)[C@@H]2O)CC1 | -2%
O=C1NCc2ccccc2CC12CCCCN2Cc1cccc(O)c1 (stereo not given) | -20%
O=C(O)c1cnc(NCc2cccnc2)nc1-c1ccc(Cl)cc1 | i
O=C(O)C1Cc2nc[nH]c2CN1C(=O)CCc1cn2ccccc2n1 (stereo not given) | 6%
COCCNC(=O)C1CN(c2ccc(F)cc2)C(=O)N1 (stereo not given) | 1%[44.1 µM]
SMILES | Pf Dd2 inh
COCC1CN(C2CCC2)CC12CCN(C(=O)c1ccc(F)cc1F)CC2 (stereo not given) | i
COc1ccc(OCC(=O)Nc2c(C(=O)N3CCN(c4ccccc4)CC3)oc3ccccc23)cc1 | 11µM*
COc1ccccc1-c1nc(C2CC(=O)N(C3CCCCC3)C2)no1 (stereo not given) | i
CCC(=O)NCC(c1ccc2c(c1)OCO2)N1CCN(c2ccccc2)CC1 (stereo not given) | -4%
COCC1CN(C2CCC2)CC12CCN(C(=O)COc1cccc(C)c1)CC2 (stereo not given) | 5µM*
O=C(NCc1nnc2n1C(C(=O)O)CC2)c1ccc2c(c1)OC(F)(F)O2 (stereo not given) | 19%
CCC1Oc2ccc(NC(=O)c3ccccc3F)cc2CN(Cc2ccc3c(c2)OCO3)C1=O (stereo not given) | i
CCc1ccccc1NC(=O)Cn1cccc1-c1nc(-c2ccccc2)no1 | 2.8µM*
O=C(c1ccc2c(c1)N(Cc1ccccc1F)C(=O)c1ccccc1S2(=O)=O)N1CCCCCC1 | i
Cc1ccc(C2NC(=O)N(CC(=O)N(C)c3ccccc3)C3=C2C(=O)OC3)cc1 (stereo not given) | i
Cc1ccc([S+](=O)([O-])N2CCn3c(nn(-c4ccc([N+](=O)[O-])cc4)c3=O)C2)cc1 | -18%
O=C(NCCc1nccc(-c2ccccc2)n1)c1ccc2cccc(F)c2n1 | -17%
FC(F)(F)c1cccc(-c2cc(-c3ccncc3)c3cncn3c2)c1 | -13%[44.1 µM]
Cc1c(C(=O)OC2CCC(C)CC2)[nH]c2c1C(=O)CC(c1ccc(F)cc1)C2 (stereo not given) | -17%
O=C(Cn1cccc1-c1nc(-c2ccc3c(c2)OCO3)no1)Nc1ccc(Cl)cc1 | 2µM*
CCOc1ccc(-c2cc3nc(C4CCN(C(=O)OC(C)(C)C)CC4)c(C(=O)Nc4ccc(C)c(F)c4)cn3n2)cc1 | 7.1µM*
CC(=O)c1cccc(NC(=O)Cn2c(-c3cnccn3)nc(C)c(C)c2=O)c1 | i
Cc1cn2nc(C(=O)NCc3ccccn3)cc2c(N2CCCC2)n1 | -8%
O=C(CC1CCCN(c2cnn(CC3CC3)c(=O)c2)C1)NCCc1ccncc1 (stereo not given) | -24%

Source: PubChem (National Center for Advancing Translational Sciences (NCATS))
